For some assays here: Entries with a potency or affinity are not part of this list.
Key:
Design in all cases: scale not given: direction of the effect not stated beside the values
[1] = target: Protein translocase subunit SecA (Escherichia coli (strain K12)) (UniProt P10408); experiment: Assay to Identify E. coli SecA ATPase Inhibitors; format: functional; conditions: 30 µM
[2] = target: T1, Ubiquitin-activating enzyme e1, putative (Leishmania donovani (strain BPK282A1)) (UniProt E9BSI1); experiment: Leishmania donovani Ubiquitin Activating Enzyme (LdE1); format: functional; conditions: 30 µM
T1 sequence (whole entry): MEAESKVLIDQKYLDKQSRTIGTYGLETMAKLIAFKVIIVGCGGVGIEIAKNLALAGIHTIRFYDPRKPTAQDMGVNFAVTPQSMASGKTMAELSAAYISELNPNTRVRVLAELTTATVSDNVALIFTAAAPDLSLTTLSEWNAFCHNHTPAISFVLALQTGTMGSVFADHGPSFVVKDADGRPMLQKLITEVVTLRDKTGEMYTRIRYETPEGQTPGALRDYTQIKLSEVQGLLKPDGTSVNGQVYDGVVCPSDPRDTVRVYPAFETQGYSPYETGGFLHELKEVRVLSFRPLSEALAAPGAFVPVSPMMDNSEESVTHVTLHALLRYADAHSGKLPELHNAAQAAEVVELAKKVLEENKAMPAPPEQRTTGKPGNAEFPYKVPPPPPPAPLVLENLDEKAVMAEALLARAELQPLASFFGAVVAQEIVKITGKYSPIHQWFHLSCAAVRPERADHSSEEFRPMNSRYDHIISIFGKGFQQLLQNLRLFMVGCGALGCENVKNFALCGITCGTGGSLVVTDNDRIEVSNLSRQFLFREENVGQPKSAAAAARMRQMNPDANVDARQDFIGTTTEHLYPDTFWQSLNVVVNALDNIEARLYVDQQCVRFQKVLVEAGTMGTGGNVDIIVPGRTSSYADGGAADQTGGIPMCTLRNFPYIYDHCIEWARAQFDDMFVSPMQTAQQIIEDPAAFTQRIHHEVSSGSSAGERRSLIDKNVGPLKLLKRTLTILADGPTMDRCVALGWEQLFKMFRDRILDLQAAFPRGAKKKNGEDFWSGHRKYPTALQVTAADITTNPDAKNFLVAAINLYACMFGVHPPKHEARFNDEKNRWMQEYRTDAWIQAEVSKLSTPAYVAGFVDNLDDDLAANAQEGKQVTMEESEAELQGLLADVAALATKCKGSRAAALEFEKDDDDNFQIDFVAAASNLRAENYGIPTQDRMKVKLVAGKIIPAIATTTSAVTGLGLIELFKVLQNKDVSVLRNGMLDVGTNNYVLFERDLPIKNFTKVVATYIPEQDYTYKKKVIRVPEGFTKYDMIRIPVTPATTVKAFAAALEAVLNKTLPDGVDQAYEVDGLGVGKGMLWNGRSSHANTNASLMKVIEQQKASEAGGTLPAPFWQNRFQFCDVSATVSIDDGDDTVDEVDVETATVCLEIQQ

[3] = target: AMP-activated protein kinase, AMPK (Homo sapiens) (UniProt P54646+O43741+P54619+Q9UGJ0+Q9Y478+Q13131+Q9UGI9); experiment: AMP-dependent Kinase enzyme assay. An in vitro enzyme assay that detects ADP turnover that is directly proportional to AMPK activity. This uses naive AMPK that is activated during the assay with MK-8722; format: functional; conditions: 30 µM
[4] = target: Sialic acid-binding Ig-like lectin 9 (Homo sapiens) (UniProt Q9Y336); experiment: Hs-Siglec9 ALPHAscreen SOP 20170721; conditions: 10 µM
Trypanosoma cruzi = experiment: Trypanosoma cruzi phosphomannomutase and mannose-1-phosphate guanylyltransferase assay; format: functional; conditions: 10 µM
[5] = target: T2, Arginase-2, mitochondrial (Homo sapiens) (UniProt P78540); experiment: in vitro enzyme assay to detect the production of urea directly proportional to the activity of Arginase II; format: functional; conditions: 33.3 µM; further: in the data most compounds retested in dose-response had high values
T2 sequence (whole entry): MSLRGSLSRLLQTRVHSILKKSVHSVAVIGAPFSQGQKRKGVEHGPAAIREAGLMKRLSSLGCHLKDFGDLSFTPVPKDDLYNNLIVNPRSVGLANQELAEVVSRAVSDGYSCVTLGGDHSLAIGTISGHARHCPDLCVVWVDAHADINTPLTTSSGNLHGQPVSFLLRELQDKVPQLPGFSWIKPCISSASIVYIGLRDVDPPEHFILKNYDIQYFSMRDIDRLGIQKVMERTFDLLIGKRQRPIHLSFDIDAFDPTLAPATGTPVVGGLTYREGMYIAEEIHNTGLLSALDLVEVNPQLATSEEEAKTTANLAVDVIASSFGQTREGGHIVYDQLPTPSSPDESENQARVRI

[6] = target: T3, Proteasome subunit beta (Trypanosoma cruzi) (UniProt O96673); experiment: Trypanosoma cruzi proteasome chymotrypsin-like activity (TcProtChymo) assay.; further: in the data most compounds retested in dose-response had high values; format: functional; conditions: 9.37 µM
T3 sequence (whole entry): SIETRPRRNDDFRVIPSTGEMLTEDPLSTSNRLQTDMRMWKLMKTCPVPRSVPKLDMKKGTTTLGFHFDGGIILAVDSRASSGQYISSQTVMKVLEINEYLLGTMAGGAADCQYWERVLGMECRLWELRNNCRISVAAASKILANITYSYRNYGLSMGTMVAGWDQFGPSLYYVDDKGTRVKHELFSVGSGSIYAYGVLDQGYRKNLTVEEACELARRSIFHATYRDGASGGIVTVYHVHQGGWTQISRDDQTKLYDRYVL

Homo sapiens = species on record: Homo sapiens; experiment: To identify inhibition of the IFN signalling (Jak-Stat) pathway via expression of an eGFP reporter gene under the control of an IFN-stimulated response element (ISRE) containing MxA promoter.; format: functional; conditions: 30 µM
[7] = target: T4, Tyrosyl-tRNA synthetase, putative (Trypanosoma cruzi (strain CL Brener)) (UniProt Q4DSP6); experiment: Trypanosoma cruzi tyrosyl tRNA synthetase (TcYRS) _High Tyrosine SOP; format: functional; conditions: 30 µM; further: in the data most compounds retested in dose-response had high values
T4 sequence (whole entry): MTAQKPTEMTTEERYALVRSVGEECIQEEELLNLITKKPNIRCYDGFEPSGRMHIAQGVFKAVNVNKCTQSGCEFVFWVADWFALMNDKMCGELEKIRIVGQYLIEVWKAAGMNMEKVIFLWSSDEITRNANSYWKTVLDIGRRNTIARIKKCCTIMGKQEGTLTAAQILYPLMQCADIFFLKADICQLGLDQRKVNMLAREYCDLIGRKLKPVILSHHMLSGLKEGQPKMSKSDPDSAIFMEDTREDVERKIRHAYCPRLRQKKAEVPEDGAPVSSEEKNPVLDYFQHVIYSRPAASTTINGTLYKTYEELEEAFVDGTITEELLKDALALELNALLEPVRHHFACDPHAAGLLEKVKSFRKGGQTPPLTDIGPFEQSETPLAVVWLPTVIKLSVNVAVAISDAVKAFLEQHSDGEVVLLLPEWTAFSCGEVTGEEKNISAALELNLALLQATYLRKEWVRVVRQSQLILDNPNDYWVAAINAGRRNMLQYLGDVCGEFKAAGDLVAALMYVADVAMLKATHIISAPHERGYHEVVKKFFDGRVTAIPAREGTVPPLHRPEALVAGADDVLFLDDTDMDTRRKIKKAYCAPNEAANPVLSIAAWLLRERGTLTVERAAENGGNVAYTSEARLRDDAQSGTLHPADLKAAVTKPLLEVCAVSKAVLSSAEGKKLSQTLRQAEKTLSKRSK

[8] = target: T4, Tyrosyl-tRNA synthetase, putative (Trypanosoma cruzi (strain CL Brener)); experiment: Trypanosoma cruzi tyrosyl tRNA synthetase (TcYRS) SOP; format: functional; conditions: 30 µM
[9] = target: Chromo domain-containing protein 1 (Saccharomyces cerevisiae (strain ATCC 204508 / S288c) (Baker's yeast)) (UniProt P32657); experiment: ScCHD-1 Enzyme Inhibition Assay; format: functional; conditions: 30 µM; further: in the data most compounds retested in dose-response had high values
Sequence of Chromo domain-containing protein 1 (Saccharomyces cerevisiae (strain ATCC 204508 / S288c) (Baker's yeast)) (P32657 whole entry, the tested form may be a part): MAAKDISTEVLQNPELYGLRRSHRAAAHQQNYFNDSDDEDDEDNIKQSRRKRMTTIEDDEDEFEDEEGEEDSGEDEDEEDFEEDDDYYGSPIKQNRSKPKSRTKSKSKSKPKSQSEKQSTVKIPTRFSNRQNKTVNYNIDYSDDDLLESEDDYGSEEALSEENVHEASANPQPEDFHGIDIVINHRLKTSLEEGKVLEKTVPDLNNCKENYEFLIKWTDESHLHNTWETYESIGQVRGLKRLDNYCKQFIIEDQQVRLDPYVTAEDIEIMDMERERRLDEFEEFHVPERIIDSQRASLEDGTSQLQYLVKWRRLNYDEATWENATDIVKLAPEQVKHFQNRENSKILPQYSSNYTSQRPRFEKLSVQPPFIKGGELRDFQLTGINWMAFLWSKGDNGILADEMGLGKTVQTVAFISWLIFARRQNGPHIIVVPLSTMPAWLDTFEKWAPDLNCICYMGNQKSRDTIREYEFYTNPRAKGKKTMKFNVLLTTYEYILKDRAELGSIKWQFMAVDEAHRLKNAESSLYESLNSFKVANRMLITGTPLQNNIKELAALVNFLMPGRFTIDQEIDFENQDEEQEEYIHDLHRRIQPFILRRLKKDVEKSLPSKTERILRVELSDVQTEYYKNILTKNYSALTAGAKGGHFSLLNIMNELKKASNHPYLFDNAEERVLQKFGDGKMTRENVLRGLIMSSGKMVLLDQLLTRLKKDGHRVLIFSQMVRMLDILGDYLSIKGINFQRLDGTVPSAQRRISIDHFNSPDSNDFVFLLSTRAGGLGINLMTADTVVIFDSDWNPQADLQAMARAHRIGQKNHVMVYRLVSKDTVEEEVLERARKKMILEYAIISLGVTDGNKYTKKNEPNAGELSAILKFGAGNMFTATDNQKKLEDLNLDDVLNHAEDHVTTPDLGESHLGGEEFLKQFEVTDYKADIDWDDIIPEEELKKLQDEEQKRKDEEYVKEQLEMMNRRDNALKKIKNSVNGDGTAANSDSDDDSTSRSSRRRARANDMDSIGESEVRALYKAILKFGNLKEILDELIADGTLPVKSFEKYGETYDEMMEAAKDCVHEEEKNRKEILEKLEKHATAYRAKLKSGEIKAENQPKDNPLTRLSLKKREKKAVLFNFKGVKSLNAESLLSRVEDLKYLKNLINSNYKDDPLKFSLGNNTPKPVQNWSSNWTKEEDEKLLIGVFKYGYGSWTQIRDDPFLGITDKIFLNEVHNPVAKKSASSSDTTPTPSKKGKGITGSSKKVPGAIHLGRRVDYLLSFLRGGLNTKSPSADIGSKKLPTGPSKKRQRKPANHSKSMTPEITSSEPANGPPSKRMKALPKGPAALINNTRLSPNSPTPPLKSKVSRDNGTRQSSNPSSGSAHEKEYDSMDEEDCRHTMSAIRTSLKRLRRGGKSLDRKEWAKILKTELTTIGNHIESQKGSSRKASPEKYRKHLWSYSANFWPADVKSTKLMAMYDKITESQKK

Sequence of Protein translocase subunit SecA (Escherichia coli (strain K12)) (P10408 whole entry): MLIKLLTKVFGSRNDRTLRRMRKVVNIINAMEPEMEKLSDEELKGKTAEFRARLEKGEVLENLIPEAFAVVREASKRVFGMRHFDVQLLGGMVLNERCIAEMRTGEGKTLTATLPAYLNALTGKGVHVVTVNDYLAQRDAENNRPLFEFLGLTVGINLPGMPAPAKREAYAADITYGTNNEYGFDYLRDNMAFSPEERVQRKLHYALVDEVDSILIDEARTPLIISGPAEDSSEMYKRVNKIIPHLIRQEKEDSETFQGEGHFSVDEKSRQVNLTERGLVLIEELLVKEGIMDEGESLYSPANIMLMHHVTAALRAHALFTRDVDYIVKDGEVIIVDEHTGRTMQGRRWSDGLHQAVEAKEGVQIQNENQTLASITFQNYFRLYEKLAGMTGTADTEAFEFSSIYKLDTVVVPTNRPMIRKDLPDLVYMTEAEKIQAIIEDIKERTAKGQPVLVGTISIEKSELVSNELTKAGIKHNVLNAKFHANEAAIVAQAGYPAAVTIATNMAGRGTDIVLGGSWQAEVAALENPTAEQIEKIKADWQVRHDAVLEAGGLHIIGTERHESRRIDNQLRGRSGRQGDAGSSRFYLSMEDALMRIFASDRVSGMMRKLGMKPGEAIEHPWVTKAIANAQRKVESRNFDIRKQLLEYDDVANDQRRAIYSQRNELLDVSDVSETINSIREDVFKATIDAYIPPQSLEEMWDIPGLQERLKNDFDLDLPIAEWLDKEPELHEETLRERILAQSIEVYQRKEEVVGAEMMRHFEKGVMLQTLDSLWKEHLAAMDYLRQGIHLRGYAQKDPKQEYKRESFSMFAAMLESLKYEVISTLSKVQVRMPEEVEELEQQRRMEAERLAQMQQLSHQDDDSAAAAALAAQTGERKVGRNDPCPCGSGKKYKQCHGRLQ
Sequence of Sialic acid-binding Ig-like lectin 9 (Homo sapiens) (Q9Y336 whole entry): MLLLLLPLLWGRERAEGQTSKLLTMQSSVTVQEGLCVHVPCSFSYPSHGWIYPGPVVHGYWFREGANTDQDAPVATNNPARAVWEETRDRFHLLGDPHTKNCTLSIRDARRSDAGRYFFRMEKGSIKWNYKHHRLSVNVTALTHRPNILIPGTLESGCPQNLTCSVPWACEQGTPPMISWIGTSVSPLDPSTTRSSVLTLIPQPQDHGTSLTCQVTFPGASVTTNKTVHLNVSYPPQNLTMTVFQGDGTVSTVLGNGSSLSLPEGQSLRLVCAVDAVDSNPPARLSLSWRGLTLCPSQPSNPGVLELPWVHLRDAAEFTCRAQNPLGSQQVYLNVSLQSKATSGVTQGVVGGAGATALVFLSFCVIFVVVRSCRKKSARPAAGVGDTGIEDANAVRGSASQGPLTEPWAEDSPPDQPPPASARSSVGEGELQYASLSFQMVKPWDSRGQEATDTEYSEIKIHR

SMILES | Percent Effect [1] | Percent Effect [2] | Percent Effect [3] | Percent Effect [4] | Percent Effect (Trypanosoma cruzi) | Percent Effect [5] | Percent Effect [6] | Percent Effect (Homo sapiens) | Percent Effect [7] | Percent Effect [8] | Percent Effect [9]
COCc1ccccc1CNc1nnc(C)c(C)c1C#N | -6.03% | 5.41% | -21.1% | -1.29% | -1.39% | 4.62% | 17.9% | 30.3% | 4.95% | 6.1% | -2.15%
Cn1nc(C(=O)NCc2ccccn2)c2c1CCS(=O)(=O)C2 | -2.26% | 6.67% | 15% | 1.25% | -6.48% | -11.1% | 16.3% | 11.6% | 6.35% | 12.8% | -9.63%
CN1C(=O)C(C)(C)COc2cc(NS(=O)(=O)c3ccccc3)ccc21 | -2.86% | 8.22% | -14% | 10.6% | -0.979% | 2.27% | 14.2% | 46.6% | -8.6% | 12.5% | -7.69%
COc1c(CNCc2ccc(N(C)C)nc2)c(C(C)C)nn1C | -3.16% | 13.2% | -3.28% | 6.83% | 6.39% | 4.6% | 6.01% | 13.5% | 5.39% | 17.1% | -12.6%
Cc1cnc(N2CCC3(CCCN(c4ccc(C)nn4)C3)C2)nc1 (configuration not stated) | 1.3% | 11% | 1.6% | 7.43% | -6.35% | -21.6% | 13.1% | 33.6% | 6.25% | 13.6% | -5.51%
CC(C)Nc1ncc(CN2C[C@@H](CN3CCC(O)CC3)[C@@H](CO)C2)cn1 | -5.5% | 2.67% | -4.76% | 7.2% | 2.43% | -0.521% | 12.2% | 8.53% | 4.92% | 11.1% | -8.5%
Cc1nc(CN2CCN(C(=O)c3ccn(C)c(=O)c3)CC2)cs1 | -3.89% | 19% | -4.58% | -0.681% | 2.15% | -4.52% | 15.9% | 10.6% | 9.38% | 15.2% | -25.7%
COCC(=O)N1Cc2cn(C)nc2C(COc2cccnc2)C1 (configuration not stated) | 1.2% | 15.6% | 0.672% | -9.95% | -0.493% | 7.1% | 10.4% | 35.1% | 1.06% | 6.41% | -9.03%
Cc1ccc(C(=O)N2CCN(C(=O)NC(C)Cn3ccnc3)CC2)o1 (configuration not stated) | -1.19% | 10.5% | 2.03% | 13.1% | 3.38% | 2.3% | 4.51% | 18.1% | 3.43% | 19.5% | -13.5%
CCn1cc(NC(=O)NC2CCCc3c2cnn3CCO)cn1 (configuration not stated) | -1.35% | 5.33% | -2.07% | 4.11% | -1.07% | 1.56% | 9.77% | 4.28% | 4.92% | 11.1% | -14.2%
COc1ccc(-c2csc(N)c2C#N)cc1OC | -2.5% | 6.67% | -9.01% | 5.81% | 4.91% | -6.16% | 7.02% | 12.1% | 1.06% | 0% | -1.98%
CC(O)CN1CCN(C(=O)c2ccc3c(c2)COC3)CC1 (configuration not stated) | -5% | 10.1% | -4.14% | 3.8% | 6.14% | -4.18% | 3.19% | -12.6% | 4.43% | 16.5% | -13.8%
Cc1c[nH]nc1C1CCN(S(=O)(=O)N(C)C)CC1 | -3.15% | 1.35% | -2.65% | 1.12% | -7.12% | -1.16% | -3.59% | 9.82% | 2.15% | 6.49% | -2.55%
COCCc1noc(CN2CCN(CC(O)c3ccccc3)CC2)n1 (configuration not stated) | -7.76% | 6.33% | 4.46% | -0.576% | -1.54% | 1.07% | 6.69% | 12% | 11.5% | 10.1% | -14.9%
Cc1nn(C)c(N2CCOCC2)c1CNC1CCN(C(C)(C)C)CC1 | -2.55% | 20.2% | -9.63% | -2.51% | -1.42% | -0.38% | 13.5% | 10.5% | 5.42% | 16.5% | -4.24%
CNC(=O)CSc1nc2c(cnn2Cc2ccc(F)cc2)c(=O)[nH]1 | -1.62% | 11% | 8.78% | 2.62% | -3.33% | 0% | 16.5% | 33.3% | 0% | 10% | -6.75%
CCc1noc(C(C)N2CCC(NC(=O)c3ccc(C)s3)CC2)n1 (configuration not stated) | -3.18% | 7.79% | 2.15% | 19.9% | 2.65% | 2.76% | 12.3% | 17.6% | 4.3% | 11.1% | -0.98%
CC(C(N)=O)S(=O)(=O)Cc1cc(Cl)c2c(c1)OCO2 (configuration not stated) | -0.171% | 15.8% | 1.18% | -10.6% | -3.83% | 7.91% | 6.51% | 7.44% | 5.42% | 13.6% | -7.99%
Cc1cc(C(=O)NCC2COCc3c(C)nnn3C2)no1 (configuration not stated) | -6.44% | 2.6% | -3% | 3.99% | -0.295% | -9.65% | 7.65% | -19% | 2.15% | 11.1% | -0.439%
CCn1cc(NC(=O)NCC(O)c2ccccc2)cn1 (configuration not stated) | -2.26% | 12.7% | -8.7% | 13.4% | -1.98% | 1.52% | 3.19% | -8.48% | 1.48% | 13.9% | -3.66%
COC(=O)c1cccc(C(=O)N2CCN(c3cccc(C)c3C)CC2)n1 | -0.0243% | 20.8% | -2.32% | 0.218% | 2.66% | 0.645% | 10.3% | 87% | 2.12% | 11.5% | -9.48%
CN1CCCC(Cc2ccnc3ccncc23)CC1 (configuration not stated) | -5.09% | -1.35% | 2.02% | 0.644% | -0.988% | -2.09% | -0.312% | 3.76% | 2.15% | -1.3% | 4.65%

Reference: ChEMBL document CHEMBL3988442, “University of Dundee, Small-Polar-MMV Screening Library” (2021)
